Measured values reported in PubChem BioAssay AID1159580 (chemical genetic matrix, 2015).
Several values for one entry are separate records, joined by “and”; a condition that tells them apart may be missing. Equal entries are not always repeated. In all, about 5,500 compounds went through this assay and about 2,000 (36%) were called active. Another 18% or so got no clear call; they are omitted. Cut-off read from the data, not from the text of the source: active = normalized growth mostly below about 0.91 (no sharp cut-off); inconclusive = no clear call, values can overlap the other calls; inactive = mostly above about 0.92. The list shows a part of the results.

Assay: chemical genetic growth profiling, strain panel (AID 1159580);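 note: tested at 20 µM; growth read once vehicle control cultures reached saturation at 30 °C; 1 = growth at the plate median or of vehicle wells; lower values mean less growth of the strain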
Conditions: S. cerevisiae deletion strains, growth OD

Measured: normalized growth

Cc1ccc(S(=O)(=O)NC(=O)NN2CCCCCC2)cc1
inactive: locus YAL013W, strain DEP1, hits give low values 0.996 | locus YAL021C, strain ccr4, hits give low values 0.999 | locus YAL026C, strain drs2, hits give low values 0.974 | locus YAL030W, strain snc1, hits give low values 0.991 | locus YAL040C, strain CLN3, hits give low values 1.05 | locus YBL061C, strain skt5, hits give low values 0.986 | locus YBR009C, strain hhf1, hits give low values 0.994 | locus YBR021W, strain FUR4, hits give low values 0.986 | locus YBR023C, strain chs3, hits give low values 0.981 | locus YBR171W, strain sec66, hits give low values 0.99 | locus YBR229C, strain ROT2, hits give low values 0.995 | locus YBR231C, strain swc5, hits give low values 0.999 | locus YBR279W, strain paf1, hits give low values 0.994 | locus YCL011C, strain gbp2, hits give low values 0.987 | locus YCL016C, strain dcc1, hits give low values 0.953 | locus YCL029C, strain bik1, hits give low values 0.99 | locus YCL061C, strain MRC1 (second series), hits give low values 0.998 | locus YCL069W, strain vba3, hits give low values 0.986 | locus YCR088W, strain abp1, hits give low values 0.984 | locus YDL005C, strain med2, hits give low values 0.989 | locus YDL035C, strain GPR1, hits give low values 0.997 | locus YDL040C, strain nat1, hits give low values 0.991 | locus YDL074C, strain BRE1, hits give low values 1.06 | locus YDL101C, strain DUN1, hits give low values 0.997 | locus YDL134C, strain PPH21, hits give low values 0.987 | locus YDL185W, strain tfp1, hits give low values 0.983 | locus YDL192W, strain arf1, hits give low values 0.988 | locus YDR001C, strain nth1, hits give low values 0.986 | locus YDR069C, strain doa4, hits give low values 1 | locus YDR101C, strain arx1, hits give low values 0.989 | locus YDR137W, strain rgp1, hits give low values 0.932 | locus YDR150W, strain NUM1, hits give low values 1 | locus YDR159W, strain sac3, hits give low values 0.969 | locus YDR162C, strain NBP2, hits give low values 0.999 | locus YDR195W, strain ref2 0.996 | locus YDR297W, strain sur2, hits give low values 1 | locus YDR318W, strain mcm21, hits give low values 0.977 | locus YDR334W, strain swr1, hits give low values 0.978 | locus YDR335W, strain msn5, hits give low values 0.973 | locus YDR363W, strain ESC2, hits give low values 1.01 | locus YDR388W, hits give low values 0.985 | locus YDR392W, strain spt3, hits give low values 0.861 | locus YDR502C, strain sam2, hits give low values 0.991 | locus YEL003W, strain gim4, hits give low values 1.01 | locus YEL037C, strain rad23, hits give low values 0.975 | locus YEL061C, strain CIN8 (second series), hits give low values 1 | locus YEL061C, strain CIN8, hits give low values 1 | locus YER002W, strain NOP16, hits give low values 1 | locus YER015W, strain faa2, hits give low values 1 | locus YER016W, strain bim1, hits give low values 0.976 | locus YER110C, hits give low values 0.988 | locus YER111C, strain swi4, hits give low values 0.987 | locus YER155C, strain BEM2 (second series), hits give low values 0.972 | locus YER155C, strain BEM2, hits give low values 0.988 | locus YER167W, strain BCK2, hits give low values 0.984 | locus YFR010W, strain ubp6, hits give low values 1.02 | locus YGL078C, strain dbp3, hits give low values 0.987 | locus YGL086W, strain mad1, hits give low values 0.999 | locus YGL167C, strain pmr1, hits give low values 0.992 | locus YGL173C, strain kem1, hits give low values 0.998 | locus YGL227W, strain vid30, hits give low values 1.01 | locus YGL240W, strain doc1, hits give low values 1 | locus YGL248W, strain PDE1, hits give low values 1 | locus YGL253W, strain hxk2, hits give low values 1.02 | locus YGR078C, strain PAC10, hits give low values 1.04 and 0.986 | locus YGR135W, strain pre9, hits give low values 0.965 | locus YGR229C, strain SMI1, hits give low values 1.01 and 1.05 | locus YGR252W, strain gcn5, hits give low values 0.96 | locus YHR013C, strain ard1, hits give low values 0.966 | locus YHR027C, strain rpn1, hits give low values 1 | locus YHR030C, strain SLT2, hits give low values 0.992 and 1.02 | locus YHR079C, strain IRE1 (second series), hits give low values 0.988 | locus YHR079C, strain IRE1, hits give low values 1.02 | locus YHR094C, strain hxt1, hits give low values 0.98 | locus YHR129C, strain ARP1, hits give low values 0.993 | locus YHR142W, strain chs7, hits give low values 0.986 | locus YHR200W, strain rpn10, hits give low values 0.984 | locus YIL066C, strain RNR3, hits give low values 1 | locus YIL073C, strain SPO22, hits give low values 0.925 | locus YIL125W, strain kgd1, hits give low values 0.982 | locus YIR030C, strain dcg1, hits give low values 0.978 | locus YJL092W, strain hpr5, hits give low values 0.991 | locus YJL095W, strain BCK1 (second series), hits give low values 0.982 | locus YJL095W, strain BCK1, hits give low values 1.03 and 1.02 | locus YJL115W, strain asf1, hits give low values 0.979 | locus YJL129C, strain trk1, hits give low values 0.952 | locus YJL134W, strain LCB3, hits give low values 0.995 | locus YJL154C, strain vps35, hits give low values 0.989 | locus YJL164C, strain tpk1, hits give low values 0.991 | locus YJL166W, strain qcr8, hits give low values 0.997 | locus YJL168C, strain set2, hits give low values 0.987 | locus YJL187C, strain SWE1 (second series), hits give low values 1.02 | locus YJL187C, strain SWE1, hits give low values 0.992 | locus YJR043C, strain POL32, hits give low values 1.02 | locus YJR066W, strain TOR1, hits give low values 0.948
